Experimental data taken from PubChem BioAssay (EPA / NIEHS).
Inconclusive results are not listed. The source made the active and inactive calls. How the source made its calls, unless noted: active means hit-call score of the fitted dose curve at least 0.9, where 1 is the maximum; inconclusive means response in the unintended direction; inactive means score below 0.9.

Tests used:
[1] = Tanguay_ZF_120hpf_JAW_legacy: (Legacy) Oregon State University Tanguay Lab 120 Hour Post-fertilization zebrafish Assay for Jaw Malformation (AID 2283638)
How it was run: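 Wild-type 5D embryos, chorion removed at 4 hpf, dosed singly from 6 hpf; 28C static, sealed, foil-covered, to 120 hpf. Endpoint: jaw defect yes/no (brightfield); mortality excludes scoring.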

[2] = Tanguay_ZF_120hpf_OTIC_legacy: (Legacy) Oregon State University Tanguay Lab 120 Hour Post-fertilization zebrafish Assay for Otic Vesicle Malformation (AID 2283639)
How it was run: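 Brightfield scoring at 120 hpf, binary present/absent; DMSO negative control, 5uM trimethyltin chloride positive control. Static exposure at 28C, final DMSO 0.64% (vol/vol). Dead embryos not scored for malformation.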

[3] = Tanguay_ZF_120hpf_PE_legacy: (Legacy) Oregon State University Tanguay Lab 120 Hour Post-fertilization zebrafish Assay for Pericardial Edema (AID 2283640)
How it was run: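 Zebrafish larvae are exposed from early development to 120 hpf at 28C, with 0.64% DMSO final. Each surviving larva receives a yes/no pericardial edema call by brightfield imaging, analysed relative to the DMSO baseline.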

[4] = Tanguay_ZF_120hpf_BRAI_legacy: (Legacy) Oregon State University Tanguay Lab 120 Hour Post-fertilization zebrafish Assay for Brain Malformation (AID 2283641)
How it was run: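 Static exposure of staged wild-type embryos until 120 hpf, kept at 28C with light excluded and final DMSO of 0.64% (vol/vol). Presence or absence of brain malformation was noted under brightfield; mortality precluded scoring.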

[5] = Tanguay_ZF_120hpf_SOMI_legacy: (Legacy) Oregon State University Tanguay Lab 120 Hour Post-fertilization zebrafish Assay for Somite Malformation (AID 2283647)
How it was run: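 Somitogenesis defects are recorded as binary calls in whole larvae at 120 hpf after continuous static chemical exposure starting at 6 hpf in dechorionated 5D embryos. DMSO serves as negative control and baseline.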

[6] = Tanguay_ZF_120hpf_PFIN_legacy: (Legacy) Oregon State University Tanguay Lab 120 Hour Post-fertilization zebrafish Assay for Pectoral Fin Malformation (AID 2283648);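 further: each larva judged yes or no for fin defect by brightfield with dead larvae skipped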
How it was run: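 Binary pectoral fin malformation call at 120 hpf by brightfield microscopy; 5D wild-type zebrafish, chorion removed at 4 hpf, one embryo per well from 6 hpf, static exposure at 28C; DMSO (0.64% final) as baseline.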

[7] = Tanguay_ZF_120hpf_CFIN_legacy: (Legacy) Oregon State University Tanguay Lab 120 Hour Post-fertilization zebrafish Assay for Caudal Fin Malformation (AID 2283649)
How it was run: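 Single dechorionated 5D wild-type embryos are dosed at 6 hpf (final DMSO 0.64%) and held statically at 28C. Caudal fin malformation is recorded as present or absent at 120 hpf under brightfield, excluding dead embryos.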

[8] = Tanguay_ZF_120hpf_PIG_legacy: (Legacy) Oregon State University Tanguay Lab 120 Hour Post-fertilization zebrafish Assay for Pigmentation Malformation (AID 2283650);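 further: dechorionated Tropical 5D zebrafish embryos exposed singly from 6 to 120 hpf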
How it was run: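 Brightfield scoring of pigmentation malformation at 120 hpf, recorded as binary present/absent per larva. Exposure: dechorionated 5D wild-type embryos, one per well, static from 6 hpf at 28C, final DMSO 0.64% (vol/vol). Dead embryos not scored.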

[9] = Tanguay_ZF_120hpf_CIRC_legacy: (Legacy) Oregon State University Tanguay Lab 120 Hour Post-fertilization zebrafish Assay for Circulatory Malformation (AID 2283651)
How it was run: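 Static exposure, 6–120 hpf, 28C, sealed and dark; one dechorionated 5D embryo/well; DMSO 0.64% v/v final. Binary circulation endpoint by brightfield; dead embryos not scored.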

[10] = Tanguay_ZF_120hpf_SWIM_legacy: (Legacy) Oregon State University Tanguay Lab 120 Hour Post-fertilization zebrafish Assay for Swim Bladder Malformation (AID 2283654);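 further: swim bladder malformation in each larva scored yes or no under brightfield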
How it was run: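 Tropical 5D embryos dechorionated at 4 hpf; 1 embryo/well from 6 hpf; static, sealed, dark exposure at 28C until 120 hpf; final DMSO 0.64%; 5uM trimethyltin chloride positive control; swim bladder defect recorded yes/no; dead embryos not scored.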

[11] = Tanguay_ZF_120hpf_TRUN_legacy: (Legacy) Oregon State University Tanguay Lab 120 Hour Post-fertilization zebrafish Assay for Truncated Body (AID 2283655)
How it was run: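 Single dechorionated zebrafish embryos received test chemical from 6 hpf in 0.64% DMSO, kept at 28C. At 120 hpf, brightfield inspection noted any truncated body.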

[12] = Tanguay_ZF_120hpf_NC_legacy: (Legacy) Oregon State University Tanguay Lab 120 Hour Post-fertilization zebrafish Assay for Notochord and Tail Malformation (AID 2283656)
How it was run: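 Binary notochord-distortion calls, made by brightfield inspection, form the read-out; activity is fitted in the positive direction against DMSO. Exposure ran statically from 6 to 120 hpf at 28C with 0.64% DMSO.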

[13] = Tanguay_ZF_120hpf_TR_legacy: (Legacy) Oregon State University Tanguay Lab 120 Hour Post-fertilization zebrafish Assay for Touch Response (AID 2283667)
How it was run: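 Binary touch-response call at 120 hpf, analysed as gain of signal versus DMSO baseline. Wild-type 5D larvae, static exposure at 28C, 0.64% DMSO final; 5uM trimethyltin chloride as positive control.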

[14] = test system: Thyroperoxidase (TPO), gene 54314; experiment: CCTE_Simmons_AUR_rTPO: CCTE's Amplex UltraRed Assay for Thyroperoxidase (TPO) Inhibition, Simmons Lab (AID 2283662);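 further: potency for loss of signal meaning inhibition of peroxidase activity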
How it was run: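 Rat thyroid microsomes (5 ug protein) were incubated with test compound (8 concentrations, 5 nM–87.5 uM final, 0.5% DMSO), 25 uM Amplex UltraRed and 300 uM H2O2 in 200 mM phosphate buffer for 30 min at 37C in the dark; fluorescence read at 544/590 nm.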

[15] = CCTE_Simmons_CellTiterGLO_HEK293T: Viability Assessment in CCTE's Assays for Thyroperoxidase (TPO) Inhibition, Simmons Lab (AID 2283665);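 on AC50: cells exposed to compound for 24 h before readout; actives reduce ATP signal below DMSO vehicle meaning cytotoxicity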
How it was run: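 Luminescent ATP readout (CellTiter-Glo, 20 min at room temperature) after 24 hr exposure of HEK293T cells to 5 nM–87.5 uM final compound; signal loss relative to DMSO vehicle indicated cytotoxicity; dichlone titrated as positive control.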

[16] = read-out: solute carrier (SLC22A6), SLC22A6 (gene 9356); experiment: LTEA_HepaRG_SLC22A6: Life Technologies and Expression Analysis (LTEA) Assay for solute carrier (SLC22A6) using HepaRG (AID 2283653; active means hit-call score of the fitted dose curve at least 0.9, where 1 is the maximum; inactive means score below 0.9); conditions: mRNA level, 48 h; actives raise or lower the signal
How it was run: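 Gene-expression endpoint in HepaRG hepatic cells: duplicate 8-point concentration-response, highest 100 uM, 48 h treatment in serum-free medium with 0.5% DMSO. SLC22A6 expression measured by qRT-PCR, normalised to ACTB/GAPDH/POLR2A.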

[17] = read-out: solute carrier (SLC10A1), SLC10A1 (gene 6554); experiment: LTEA_HepaRG_SLC10A1: Life Technologies and Expression Analysis (LTEA) Assay for solute carrier (SLC10A1) using HepaRG (AID 2283657; active means hit-call score of the fitted dose curve at least 0.9, where 1 is the maximum; inactive means score below 0.9); conditions: mRNA level, 48 h; actives raise or lower the signal
How it was run: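 HepaRG, 48 h exposure, 8-pt half-log curve from 100 uM in 0.5% DMSO, duplicates. Read-out: TaqMan qRT-PCR of SLC10A1 mRNA, normalized to three housekeeping genes. Gain/loss fit vs DMSO baseline.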

[18] = read-out: matrix metalloproteinase-1 (MMP1), MMP1 (gene 4312); experiment: LTEA_HepaRG_MMP1: Life Technologies and Expression Analysis (LTEA) Assay for matrix metalloproteinase-1 (MMP1) using HepaRG (AID 2283658; active means hit-call score of the fitted dose curve at least 0.9, where 1 is the maximum; inactive means score below 0.9); conditions: mRNA level, 48 h; actives raise or lower the signal
How it was run: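 In this screen, human liver HepaRG cultures receive each chemical in duplicate for 48 h (top 100 uM, 0.5% DMSO). MMP1 expression is then quantified by TaqMan qRT-PCR with ACTB/GAPDH/POLR2A normalization.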

[19] = read-out: Cytochrome P450 (CYP24A1_1), CYP24A1 (gene 1591); experiment: LTEA_HepaRG_CYP24A1_1: Life Technologies and Expression Analysis (LTEA) Assay for Cytochrome P450 (CYP24A1_1) using HepaRG (AID 2283671; active means hit-call score of the fitted dose curve at least 0.9, where 1 is the maximum; inactive means score below 0.9); conditions: mRNA level, 48 h; actives raise or lower the signal
How it was run: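 Readout is CYP24A1 transcript level by qRT-PCR, normalized to three housekeeping genes, with gain or loss of signal fitted against 0.5% DMSO. Human HepaRG cells received compound for 48 h at up to 100 uM.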

| SMILES | outcome [1] | outcome [2] | outcome [3] | outcome [4] | outcome [5] | outcome [6] | outcome [7] | outcome [8] | outcome [9] | outcome [10] | outcome [11] | outcome [12] | outcome [13] | AC50 [14] | AC50 [15] | outcome [16] | outcome [17] | outcome [18] | outcome [15] | outcome [19] |
| --- | --- | --- | --- | --- | --- | --- | --- | --- | --- | --- | --- | --- | --- | --- | --- | --- | --- | --- | --- | --- |
| NC(=Nc1ccccc1)Nc1ccccc1 | inactive | inactive | inactive | inactive | inactive | inactive | inactive | inactive | inactive | inactive | inactive | inactive | inactive |  |  |  |  |  |  |  |
| Cc1c(C)c2c(c(C)c1O)CCC(C)(COc1ccc(CC3SC(=O)NC3=O)cc1)O2 (stereo not drawn) | inactive | inactive | inactive | inactive | inactive | inactive | inactive | inactive | inactive | inactive | inactive | inactive | inactive | 1.91 µM (active) | 19 µM (active) |  |  |  |  |  |
| CCCCCCCC(=O)OC | inactive | inactive | inactive | inactive | inactive | inactive | inactive | inactive | inactive | inactive | inactive | inactive | inactive |  |  |  |  |  |  |  |
| CCOCCOCCO | inactive | inactive | inactive | inactive | inactive | inactive | inactive | inactive | inactive | inactive | inactive | inactive | inactive |  |  |  |  |  |  |  |
| CCc1nc(N)nc(N)c1-c1ccc(Cl)cc1 | inactive | inactive | inactive | inactive | inactive | inactive | inactive | inactive | inactive |  | inactive | inactive |  |  |  |  |  |  |  |  |
| OCC(O)CO | inactive | inactive | inactive | inactive | inactive | inactive | inactive | inactive | inactive | inactive | inactive | inactive | inactive |  |  |  |  |  |  |  |
| c1ccc2occc2c1 | inactive | inactive | inactive | inactive | inactive | inactive | inactive | inactive | inactive | inactive | inactive | inactive | inactive |  |  |  |  |  |  |  |
| CN(C)C(=O)NC1(c2ccccc2)CCN(CCC[C@]2(c3ccc(Cl)c(Cl)c3)CCCN(C(=O)c3ccccc3)C2)CC1 | inactive | inactive | inactive | inactive | inactive | inactive | inactive | inactive | inactive | inactive | inactive | inactive | inactive |  |  |  |  |  |  |  |
| CCCCCCCCCCCCCCCCO | inactive | inactive | inactive | inactive | inactive | inactive | inactive | inactive | inactive | inactive | inactive | inactive | inactive |  |  |  |  |  |  |  |
| CCCCc1nc2cccnc2n1Cc1ccc(-c2ccccc2-c2nnn[nH]2)cc1 | inactive | inactive | inactive | inactive | inactive | inactive | inactive | inactive | inactive | inactive | inactive |  |  |  |  |  |  |  |  |  |
| O=C1CCCCC1 | inactive | inactive | inactive | inactive | inactive | inactive | inactive | inactive | inactive | inactive | inactive | inactive | inactive |  |  |  |  |  |  |  |
| O=[Si]=O | inactive | inactive | inactive | inactive | inactive | inactive | inactive | inactive | inactive | inactive | inactive | inactive | inactive |  |  |  |  |  |  |  |
| Cc1occc(=O)c1O | inactive | inactive | inactive | inactive | inactive | inactive | inactive | inactive | inactive | inactive | inactive | inactive | inactive | 21.7 µM (active) |  | inactive | inactive | inactive | inactive | inactive |
